Among the data in PubChem BioAssay (NCI) are growth inhibition values, retold here.

About 79,000 compounds went through this panel and 15% of them were active in at least one assay; those are over-represented in the sample as a whole. A number with no mark means an inactive call. Activity calls are given as the source filed them. Cut-off read from the data, not from the text of the source: active = growth inhibition above about 70%; inactive = the rest.

A short description of the assay: NCI Yeast Anticancer Drug Screen. Data for the mlh1 rad18 strain (AID 175). The note with it: S. cerevisiae mlh1 rad18 strain growth inhibition; at 50.0 µM; hits give high values. The procedure:
Growth inhibition of yeast strains with defined genetic alterations is measured as a screen for potential anti-cancer activity. Selected strains with alterations in DNA damage repair or cell cycle control were exposed to compounds and growth inhibition was measured relative to vehicle treated controls. The strain used in this assay is mlh1 rad18
For the compound `COc1cc(C(=O)N2C[C@H](O)C[C@H]2C(=O)O)cc(OC)c1OC`, the growth inhibition is -9.85%. `C=CC(OC(=O)/C=C/C)OC(=O)/C=C/C`: the growth inhibition was 21.6%. Regarding `Nc1ccn(C2OC(CO)C(O)C2Br)c(=O)n1` (stereo not given), the growth inhibition was 14.1%. As for `O=C(OCC1OC(OC(=O)N(c2ccccc2)c2ccccc2)C(OS(=O)(=O)c2ccc([N+](=O)[O-])cc2)C1OC(=O)c1ccccc1)c1ccccc1` (stereo not given), the growth inhibition is 24%. For the compound `C#Cc1c(C)c(/C=C/C(C)=C/C=C/C(C)=C/C(=O)OC)n(C)c1C`, the growth inhibition is 23.4%. On to `CC(C)(/C=N\O)NO`, for which the growth inhibition is -0.9%. Consider `Fc1c(F)c(F)c(SN=S=Nc2ccccc2)c(F)c1F`, for which the growth inhibition is 26.9%.

In the case of `CCCCCC/C=C1\CCC(CN(C)C)C1=O` (stereo not given), the growth inhibition is 91.4% (active).

Regarding `NNC(=O)C(=O)O`, the growth inhibition was 14.8%. Then `Fc1ccc(C(Nc2nncs2)Nc2nncs2)c(F)c1`, with 9.7%; and `COC(=O)c1ccc(C(=O)OC)c2nc3ccccc3nc12`, with 7.6%; and `O=Nc1ccc(O)cc1O`, with 19.1%. In the case of `O=C(N=Nc1c(O)[nH]c2ccc(Br)cc12)c1ccncc1`, the growth inhibition was -10.1%. As to `N#Cc1ccc(Oc2ccc(C#N)cc2)cc1`, the growth inhibition was -1.1%. As for `NC(=O)c1nnsc1NC=O`, the growth inhibition is -29.8%. Then `[O-][n+]1c(/C=C/c2cccc3ccccc23)cccc1/C=C/c1cccc2ccccc12`, with 40.8%; and `CC(C)N(C(=O)c1ncccc1C(=O)c1ccccn1)C(C)C`, with -5.05%. Turning to `NC(=O)C(CC(C(N)=O)C(N)=O)C(N)=O`, the growth inhibition was -6.55%.

Regarding `CCOC(=O)c1c(-c2ccc(OC)cc2)c(C#N)c(=S)n(C2OC(CO)C(O)C(O)C2O)c1C` (stereo not given), the growth inhibition is 10.1%. Then `O=C1OC(c2cccc([N+](=O)[O-])c2)=N/C1=C\c1ccccc1`, with 24.6%; and `C=CCOc1cc2c(cc1Cc1cc(OC)c(OC)c(OC)c1)OCO2`, with 55.2%; and `CC(C)CC1=C(C(=O)c2ccoc2)CC(C)C1` (stereo not given), with -7.1%. As to `CC(=O)OC12c3ccccc3C(c3ccccc31)C1C(=O)N(c3ccccn3)C(=O)C12` (stereo not given), the growth inhibition is 5.6%. Turning to `O=C1C2CSCN2C(=O)C2CSCN12` (stereo not given), the growth inhibition was 4.5%. With `OCc1cc2ccc3ccccc3c2[nH]1`, the growth inhibition is 25.6%. Turning to `CC(=O)NC(Cc1c[nH]c2ccccc12)C(=O)Oc1ccc([N+](=O)[O-])cc1` (stereo not given), the growth inhibition is 17.6%. In the case of `O=C1CSC(=NCCN=C2NC(=O)CS2)N1`, the growth inhibition is 28.2%.

Regarding `FC(F)(F)c1cc(Nc2nc(-c3ccccc3)nc3c2C(=NCc2ccco2)OC3=NCc2ccco2)ccc1Cl`, the growth inhibition was 9.75%. In the case of `CC(C)(C)/C=C/N=NNc1ccccc1C(=O)NC(C)(C)C` it was 12.1%. Then `[O-]c1c(Cl)c(Cl)c(O[P+](c2ccccc2)(c2ccccc2)c2ccccc2)c(Cl)c1Cl`, with 99.2% (active); and `Cc1ccc(S(=O)(=O)OCC2OCOC2C2OCOC2CI)cc1` (stereo not given), with 13.2%. On to `Cc1nc(C(N)=S)sc1C(=O)CC(=O)C(=O)Nc1c(C(C)C)cccc1C(C)C`, for which the growth inhibition was -22.1%. Consider `O=[N+]([O-])c1ccc2c(c1)Cc1cccc([N+](=O)[O-])c1-2`, for which the growth inhibition was 9.5%. Turning to `CC(C)CNC(=S)N/N=C/c1ccc(N)cc1`, the growth inhibition is -1.1%.

`CC1C2=C(CC(C)(C)CC2=O)OC2=C1C(=O)CC(C)(C)C2`: the growth inhibition was -3.5%. In the case of `O=C(O)CCCCCN1C(=O)c2cccc([N+](=O)[O-])c2C1=O` it was 12.7%; in that of `N#Cc1c[nH]c2cccc([N+](=O)[O-])c12` (tested in a mixture with another compound), -2.8%. For `CCN1C(=O)/C(=C\c2coc3ccccc3c2=O)SC1=S`, the growth inhibition was -0.2%. As for `CC1(C)Cc2oc(=Nc3ccccc3)n(-c3ccccc3)c(=O)c2C1`, the growth inhibition is 0.15%. Consider `CC(C)COC1=CC(=O)c2ccccc2C1=O`, for which the growth inhibition was -7%.
